Data from PubChem BioAssay AID624101 (Broad Institute, 2012).
Among all 70,000 compounds or so, about 120 (0.17%) were called active. The sample as a whole holds a higher share of actives than the screen did. Unmarked numbers belong to inactive results. Rule as the data show it: active = inhibition above about 34%; inconclusive = no clear call, values can overlap the other calls; inactive = below about 11%.

Each molecule was assayed against Isocitrate dehydrogenase [NADP] cytoplasmic (Homo sapiens) (UniProt O75874) (assay: PubChem AID 624101). Details: IDH1 R132H reductase, diaphorase/resazurin fluorescence, 60 min; at 10 µM; stronger effect = higher value.
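Also: 0% = DMSO and 100% = no enzyme.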

Isocitrate dehydrogenase [NADP] cytoplasmic (Homo sapiens), sequence (O75874 whole entry R132H): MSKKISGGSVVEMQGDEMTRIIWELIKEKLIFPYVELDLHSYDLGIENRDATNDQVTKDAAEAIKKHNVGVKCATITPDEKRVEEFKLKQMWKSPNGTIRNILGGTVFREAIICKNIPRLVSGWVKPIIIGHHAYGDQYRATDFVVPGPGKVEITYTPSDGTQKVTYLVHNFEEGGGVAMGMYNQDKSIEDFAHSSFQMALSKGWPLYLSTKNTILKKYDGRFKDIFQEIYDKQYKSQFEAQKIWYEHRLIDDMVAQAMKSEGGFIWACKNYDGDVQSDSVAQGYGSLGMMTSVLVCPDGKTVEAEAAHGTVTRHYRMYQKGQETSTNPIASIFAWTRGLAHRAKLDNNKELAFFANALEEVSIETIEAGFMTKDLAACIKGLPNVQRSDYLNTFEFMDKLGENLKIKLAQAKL

| SMILES | inhibition |
| --- | --- |
| COCC(=O)Nc1ccc2c(c1)OC[C@H](C)N(C(=O)c1cnccn1)C[C@@H](C)[C@H](OC)CN(C)C2=O | 0.439% |
| CN(C)CCCNC(=O)C[C@@H]1C=C[C@H](NC(=O)Cc2cccnc2)[C@H](CO)O1 | 0.394% |
| CCCC#Cc1ccc2c(c1)O[C@@H](CN(C)CCC)[C@@H](C)CN([C@H](C)CO)S2(=O)=O | -0.176% |
| O=C(NCC[C@H]1CC[C@H](NC(=O)C2CC2)[C@@H](CO)O1)c1ccc(F)cc1 | 0.372% |
| CS(=O)(=O)Nc1ccc2c(c1)[C@H]1C[C@H](CC(=O)NCc3ccc(Cl)cc3)O[C@@H](CO)[C@H]1O2 | -0.335% |
| CCCC(=O)Nc1ccc2c(c1)OC[C@H](C)N(CCC(F)(F)F)C[C@@H](C)[C@H](OC)CN(C)C2=O | -0.114% |
| CO[C@@H]1CN(C)C(=O)c2ccc(NS(C)(=O)=O)cc2OC[C@@H](C)N(C(=O)C2CCOCC2)C[C@@H]1C | -0.272% |
| O=C(NCC[C@@H]1CC[C@@H](NS(=O)(=O)c2cccc(F)c2)[C@H](CO)O1)C1CC1 | 0.164% |
| COc1ccccc1CNC(=O)C[C@@H]1C[C@H]2c3cc(NC(=O)CN(C)C)ccc3O[C@H]2[C@@H](CO)O1 | -0.208% |
| COc1ccc(-c2cnc3c(c2)C(=O)N([C@@H](C)CO)C[C@@H](C)[C@H](CN(C)C(=O)C2CCCCC2)O3)cc1 | -0.366% |
| O=C(C[C@@H]1CC[C@H](NC(=O)CN2CCOCC2)[C@@H](CO)O1)NCCc1ccccc1 | 0.1% |
| C[C@@H]1CN([C@H](C)CO)C(=O)c2cc(-c3ccc(C(=O)N(C)C)cc3)cnc2O[C@H]1CN(C)C(=O)C1CC1 | -0.906% |
| C[C@@H]1CN([C@H](C)CO)S(=O)(=O)c2ccc(-c3ccc(C(=O)N(C)C)cc3)cc2O[C@@H]1CN(C)C(=O)Nc1ccccc1F | 0.371% |
| O=C(N[C@@H]1CC[C@@H](CCNS(=O)(=O)c2ccccc2Cl)O[C@@H]1CO)c1ccccc1 | -0.485% |
| CN1CCN(C(=O)C[C@H]2C[C@H]3c4cc(NC(=O)Nc5ccccc5F)ccc4O[C@H]3[C@H](CO)O2)CC1 | -0.523% |
| CCCNC(=O)Nc1ccc2c(c1)C(=O)N(C)C[C@@H](OC)[C@@H](C)CN(C)[C@@H](C)CO2 | -0.291% |
| Cc1ccc(S(=O)(=O)NCC[C@H]2CC[C@@H](NS(=O)(=O)c3ccccc3Cl)[C@H](CO)O2)cc1 | 0.263% |
| CO[C@@H](CN(C)C(=O)c1cnccn1)[C@@H](C)CN([C@@H](C)CO)S(=O)(=O)c1ccc(Cl)cc1 | 0.106% |
| C[C@@H]1CN([C@@H](C)CO)S(=O)(=O)c2ccc(C#CCC3CCCC3)cc2O[C@@H]1CN(C)C | -1.79% |
| CO[C@@H]1CN(C)C(=O)c2ccc(NC(=O)Nc3ccccc3)cc2OC[C@@H](C)N(C(=O)Nc2c(C)noc2C)C[C@@H]1C | -0.183% |
| O=C(C[C@H]1CC[C@@H](NC(=O)Nc2ccc(C(F)(F)F)cc2)[C@H](CO)O1)NCc1cc(F)cc(F)c1 | 0.19% |

| SMILES | inhibition |
| --- | --- |
| CO[C@@H](CN(C)S(=O)(=O)c1ccccc1)[C@@H](C)CN(Cc1ccccc1Cl)[C@H](C)CO | -0.567% |
| O=C(C[C@@H]1C[C@@H]2c3cc(NC(=O)C4CCC4)ccc3O[C@@H]2[C@@H](CO)O1)NCc1ccccc1 | 0.171% |
| O=C(C[C@H]1C=C[C@@H](NC(=O)NC2CCCCC2)[C@@H](CO)O1)NCc1ccc(Cl)cc1 | 0.05% |
| CO[C@H]1CN(C)C(=O)c2ccc(NS(=O)(=O)c3ccccc3C)cc2OC[C@H](C)NC[C@H]1C | -0.186% |
| O=C(C[C@@H]1C[C@H]2c3cc(NC(=O)C4CCOCC4)ccc3O[C@H]2[C@@H](CO)O1)NCCN1CCCCC1 | -0.003% |
| Cc1cccc(S(=O)(=O)N[C@H]2CC[C@@H](CCNS(=O)(=O)c3ccccc3F)O[C@H]2CO)c1 | 0.059% |
| CO[C@@H]1CN(C)C(=O)c2ccc(NS(C)(=O)=O)cc2OC[C@H](C)NC[C@H]1C | 0.02% |
| O=C(NCC[C@H]1CC[C@@H](NC(=O)c2cnccn2)[C@H](CO)O1)Nc1ccc(Cl)cc1 | -0.362% |
| CO[C@@H]1CN(C)C(=O)c2cc(NC(=O)c3ccccc3F)ccc2OC[C@H](C)NC[C@@H]1C | 0.217% |
| CCCc1cn(CC[C@@H]2CC[C@H](NS(=O)(=O)c3ccccc3Cl)[C@H](CO)O2)nn1 | -0.0115% |
| COc1cccc(S(=O)(=O)Nc2ccc3c(c2)C(=O)N(C)C[C@@H](OC)[C@H](C)CN(C(=O)Cc2cccnc2)[C@H](C)CO3)c1 | 0.018% |
| Cc1ccc(S(=O)(=O)NCC[C@@H]2CC[C@H](NC(=O)c3ccccn3)[C@H](CO)O2)cc1 | -0.387% |
| COCC(=O)Nc1ccc2c(c1)OC[C@@H](C)N(C(=O)c1ccncc1)C[C@@H](C)[C@@H](OC)CN(C)C2=O | -0.0035% |
| CO[C@@H]1CN(C)C(=O)c2ccc(NS(=O)(=O)c3ccc(Cl)cc3)cc2OC[C@H](C)N(C(=O)NC(C)C)C[C@H]1C | 0.21% |
| C[C@@H]1CN([C@H](C)CO)S(=O)(=O)c2ccc(C#CCC3CCCC3)cc2O[C@H]1CN(C)Cc1ccc(C(=O)O)cc1 | 45.9% (active) |
| O=C(NCC[C@H]1CC[C@H](NC(=O)C2CC2)[C@@H](CO)O1)c1cc(Cl)cc(Cl)c1 | -0.0835% |
| COc1cccc(-c2cn(CC[C@H]3CC[C@H](NC(=O)CN(C)C)[C@H](CO)O3)nn2)c1 | -0.376% |
| CC(=O)N(C)C[C@H]1Oc2cc(-c3ccc(C)cc3)ccc2S(=O)(=O)N([C@@H](C)CO)C[C@@H]1C | 5.52% |
| CO[C@@H]1CN(C)C(=O)c2cc(NC(=O)c3ccc(F)cc3)ccc2OC[C@H](C)N(C(=O)CN(C)C)C[C@H]1C | -0.235% |
| O=C(C[C@@H]1C[C@@H]2c3cc(NC(=O)Cc4ccncc4)ccc3O[C@@H]2[C@H](CO)O1)NCc1cccc(F)c1 | 0% |
| Cc1noc(C)c1C(=O)N(C)C[C@H]1OCc2ccccc2-c2c(n(C)c3ccccc23)C(=O)N([C@@H](C)CO)C[C@H]1C | -2% |

| SMILES | inhibition |
| --- | --- |
| COc1ccc(CNC(=O)C[C@@H]2CC[C@H](NC(=O)c3cccc(F)c3)[C@H](CO)O2)cc1 | 0.0345% |
| COCC(=O)Nc1ccc2c(c1)OC[C@@H](C)N(C(=O)c1cnccn1)C[C@H](C)[C@@H](OC)CN(C)C2=O | 0.0305% |
| COc1ccc(-c2cn(CC[C@H]3CC[C@@H](N)[C@H](CO)O3)nn2)cc1 | 0.0195% |
| COCCNC(=O)C[C@H]1C=C[C@@H](NS(=O)(=O)c2ccc(C)cc2)[C@@H](CO)O1 | -0.16% |
| CCC(=O)Nc1ccc2c(c1)C(=O)N(C)C[C@H](OC)[C@H](C)CN(Cc1ccccc1F)[C@H](C)CO2 | 0.217% |
| CCCN(C)C[C@H]1Oc2cc(C#CCC(C)C)ccc2S(=O)(=O)N([C@H](C)CO)C[C@H]1C | -4.36% |
| CCCNC(=O)N1C[C@H](C)[C@H](OC)CN(C)C(=O)c2cc(NC(=O)CC)ccc2OC[C@H]1C | -0.059% |
| CO[C@@H]1CN(C)C(=O)c2cc(NC(=O)Nc3cc(F)ccc3F)ccc2OC[C@H](C)N(C)C[C@@H]1C | -0.288% |
| C/C=C/c1cnc2c(c1)C(=O)N([C@H](C)CO)C[C@H](C)[C@H](CN(C)C(=O)c1cccc(F)c1)O2 | 0.473% |
| CCNC(=O)C[C@@H]1CC[C@H](NC(=O)NC2CCCCC2)[C@H](CO)O1 | 0.102% |
| Cc1ccc(S(=O)(=O)NCC[C@@H]2CC[C@H](NC(=O)CC3CC3)[C@H](CO)O2)cc1 | -0.044% |
| CC(=O)N(C)C[C@@H]1Oc2cc(-c3cncnc3)ccc2S(=O)(=O)N([C@@H](C)CO)C[C@H]1C | 1.05% |
| CCCC(=O)Nc1ccc2c(c1)C(=O)N(C)C[C@H](OC)[C@@H](C)CN(C(C)=O)[C@H](C)CO2 | 0.373% |
| O=C(Nc1ccccc1F)N[C@@H]1CC[C@H](CC(=O)N2CCCCC2)O[C@H]1CO | 0.211% |
| C/C=C/c1ccc2c(c1)O[C@H](CN(C)C(=O)Cc1ccncc1)[C@@H](C)CN([C@@H](C)CO)S2(=O)=O | 37.6% (active) |
| O=C(NCc1cccnc1)c1cnn2c(C(F)F)cc(-c3ccccc3)nc12 | -0.254% |
| C/C=C/c1cnc2c(c1)C(=O)N([C@@H](C)CO)C[C@@H](C)[C@@H](CN(C)C(=O)c1cnccn1)O2 | -1.79% |
| O=C(N[C@H]1CC[C@@H](CCNS(=O)(=O)c2ccc(Cl)cc2)O[C@H]1CO)c1cccc(F)c1 | -0.0045% |
| C[C@H](NC(=O)N(C)C[C@@H]1OCc2ccccc2-c2ccccc2C(=O)N([C@H](C)CO)C[C@@H]1C)c1ccccc1 | -1.38% |
| CCCN(C)C[C@@H]1Oc2cc(C#CCc3ccccc3)ccc2S(=O)(=O)N([C@H](C)CO)C[C@@H]1C | 35.5% (active) |
